The campaign covered roughly 2,300 compounds. About 1,200 (52%) were called active. The rule behind the calls is not given here. So high a share suggests a set chosen from earlier hits. This is one part of the list. Measured potencies and affinities stand elsewhere.

The values that follow come from PubChem BioAssay AID435019 (Southern Research Specialized Biocontainment Screening …, 2010).

A short description of the experiment: mammalian cell cytotoxicity, dose response, cytotoxicity control for M. tuberculosis inhibitor project (AID 435019).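 Note: lower values mean fewer viable cells so more cytotoxicity.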 The note with it: cytotoxicity counter-screen; series mostly up to 40 µM. In general terms: A counterscreen serves to expose hits that act by an unwanted route or on another target.
For the molecule `Cc1c2c(nc3ccccc13)CCC(C)C2` (configuration not stated), the molecule was classed as inactive.

Consider `O=C1C(c2ccccc2)=[N+]([O-])c2ccccc21`, for which the outcome was inactive. Take `COc1ccc(NC(=O)CSC2CCCCC2)cc1`: the outcome was inactive. With `COc1ccc(C2CC(=O)c3cnc(Nc4cc(C)cc(C)c4)nc3C2)cc1` (configuration not stated), the outcome was inactive. The entry for `O=C(N/N=C/c1c(F)c(F)c(F)c(F)c1F)c1cccc(S(=O)(=O)N2CCOCC2)c1` is “inactive”; for `COc1ccc(NC(=O)c2oc3ccc(S(=O)(=O)N4CCOCC4)cc3c2C)cc1` it is “inactive”; for `COc1cc2cc(C(c3nnnn3C(C)(C)C)N3CCc4ccccc43)c(=O)[nH]c2cc1OC` (configuration not stated) it is “inactive”. `COc1ccc(C2=NC(=O)/C(=C\c3cc(OC)c(OC)c(OC)c3)O2)cc1`: the molecule was called inactive. Take `CCCCOC(=O)c1ccc(NC(=S)NC(=O)c2c(Br)c(C)nn2C)cc1`: the result was inactive. For the molecule `CN(CCO)c1cc(Sc2nc3ccccc3s2)c2nonc2c1[N+](=O)[O-]`, the outcome was inactive. The entry for `CCCSC1=C(C#N)C(c2ccc(Cl)cc2Cl)CC(=O)N1` (configuration not stated) is “inactive”; for `CN(C(=O)COC(=O)/C=C/c1ccc(Cl)c(Cl)c1)c1c(N)n(Cc2ccccc2)c(=O)[nH]c1=O` it is “inactive”; for `C=CCOc1c(Br)cc(CNc2nccs2)cc1OC` it is “inactive”.

For the molecule `O=C(CCc1nnc(CCCc2ccccc2)o1)NCCCC1CCCC1`, the result was inactive. The entry for `COc1ccc(N/C=C(\C2OC(=O)c3ccccc32)[N+](=O)[O-])cc1` (configuration not stated) is “inactive”; for `COc1ccc(N=N/C(=C\O)C(=O)c2cccs2)cc1` it is “inactive”; for `Cc1nc(SCC(=O)Nc2ccc(OCc3ccccc3)cc2)n[nH]1` it is “inactive”. Turning to `C=CCc1cccc2cc(C(=O)OCC(=O)c3ccccc3)c(=O)oc12`, the result was inactive. With `Cn1ccnc1C(=O)C1CCCN(Cc2cn[nH]c2-c2ccc(-c3ccccc3)cc2)C1` (configuration not stated), the molecule was called inactive. The entry for `O=C(OCc1csc(Nc2ccccc2)n1)c1ccc(Cl)cc1` is “inactive”.

On to `CC(=O)c1cccc(Nc2nc(-c3cccnc3)cs2)c1`, for which the call was inactive.

In the case of `O=C(/C=C/c1ccc([N+](=O)[O-])cc1)NC1CC2CCC1C2` (configuration not stated), the outcome was inactive.

As to `CC(C)Oc1ccc(C(=O)N/N=C/c2ccc(-c3ccc(S(=O)(=O)Nc4ncccn4)cc3)o2)cc1`, the molecule was called inactive. The entry for `O=C(c1ccc([N+](=O)[O-])s1)N1CCN(c2ccc(C(F)(F)F)cn2)CC1` is “inactive”. For `O=c1[nH]c(CN2CC=C(c3ccccc3)CC2)nc2cc(C(F)(F)F)ccc12`, the result was inactive.

Regarding `CC(C)CNC(=S)NC(=O)c1csc([N+](=O)[O-])c1`, the outcome was inactive.

As for `O=C(Nc1cc(C(F)(F)F)ccc1Cl)C(Sc1cccc[n+]1[O-])c1ccccc1` (configuration not stated), the call was inactive. The entry for `CC1(C)CC(=O)c2cc(C(=O)NNc3ccccc3)c(=O)n(-c3ccccc3)c2C1` is “inactive”; for `COc1ccc(NC(=O)CSc2nnc(-c3ccccn3)n2N)cc1Cl` it is “inactive”; for `CSc1nn(-c2ccc(C(=O)OCC(=O)NC(=O)NC(C)C)cc2)c(=S)s1` it is “inactive”. On to `COc1cc2c(cc1OC)CN(CCC(=O)c1ccc(Br)cc1)CC2`, for which the call was inactive. On to `C#CCCc1cscc1/C=[N+](\[O-])c1ccc(C(=O)OCC)cc1`, for which the molecule was classed as inactive.

In the case of `Cn1cnnc1SCc1ccc(-c2ccc(Br)cc2)o1`, the result was inactive. In the case of `Cc1ccc(NC(=O)/C(Cl)=C\c2ccccc2)cc1`, the result was inactive. As to `CCc1ccc(/C=C2/C(=O)N(C)C(=S)N2CC(=O)OC)s1`, the result was inactive. As to `Oc1ccc(/C=N/n2c3ccccc3c3ccccc32)cc1`, the molecule was classed as inactive. As to `Cc1ccc(N2C(=O)C(F)(F)C2c2ccccc2)cc1` (configuration not stated), the molecule was called inactive. Turning to `COc1ccccc1N1CCN(/N=C/C(Cl)=C/c2ccccc2)CC1`, the outcome was inactive.

Take `OCCN(/C=N/c1nc(-c2ccc(Br)cc2)cs1)CCO`: the outcome was inactive. For `CCOC(=O)c1cnc(SC2CCc3ccccc3C2=O)nc1N` (configuration not stated), the result was inactive. The entry for `CCOC(=O)c1cc2cc3ccccc3cc2oc1=O` is “inactive”; for `CC(Oc1cc2oc(=O)c3c(c2cc1Cl)CCCC3)C(=O)NCc1ccccn1` (configuration not stated) it is “inactive”; for `CCOC(=O)C1CCN(c2cc3c(cc2NC(=O)c2ccccc2Cl)n(C)c(=O)n3C)CC1` it is “inactive”. Turning to `CCN(CC(=O)NCc1cccs1)C(=O)c1ccc([N+](=O)[O-])o1`, the outcome was inactive. For `CC1=NN(c2ccc(C)c(C)c2)C(=O)/C1=C\C=C\c1ccc([N+](=O)[O-])o1`, the outcome was inactive. As to `CC(C)=N/N=C1/NC(=O)C(Cc2ccccc2)S1` (configuration not stated), the call was inactive. On to `Cc1cc(Nc2ccccc2)c2c([N+](=O)[O-])ccc(C)c2n1`, for which the molecule was called inactive. `Cc1ccc(N/N=C/C=C/c2ccco2)cc1`: the outcome was inactive. Regarding `O=c1c2cc(-c3ccccc3)sc2ncn1/N=C/c1ccco1`, the molecule was called inactive. In the case of `CCOC(=O)c1nc2sc3c(c2c(=O)[nH]1)CCC(C)C3` (configuration not stated), the result was inactive. Turning to `CCOC(=O)CCCNC(=O)COC(=O)c1cc(Br)c(Br)s1`, the call was inactive. For the molecule `CCOC(=O)CSc1nnc(SCCN2C(=O)c3ccccc3C2=O)s1`, the molecule was classed as inactive. As to `CCOC(=O)CSc1nn(-c2ccccc2)c(=S)s1`, the result was inactive. As to `Cc1ccc2c(c1)C1C[N+](C)(CC(=O)c3ccc(Cl)cc3Cl)CCC1N2C(=O)c1ccc(F)cc1` (configuration not stated), the result was inactive. The entry for `COC(=O)COc1ccc(-c2ccccc2)cc1C=O` is “inactive”; for `CCCCCCCCSc1nnc(CSc2nc3nc(C)cc(C)n3n2)o1` it is “inactive”. Turning to `Cc1cc(C)c2cc(C(=O)Nc3ccc(C)c(F)c3)[nH]c2c1`, the call was inactive.

Regarding `COC(=O)c1ccc(N/C(C)=C/C(=O)c2ccc(C)o2)cc1`, the molecule was called inactive. With `Cc1ccccc1NC(=O)Cc1nc(COC(=O)/C=C/c2ccccc2)cs1`, the result was inactive. The entry for `COC(=O)c1cc(/C=C/c2ccccc2)on1` is “inactive”; for `N#Cc1c(SCC(N)=O)nsc1SCc1ccccc1Cl` it is “inactive”.

As for `O=C(CN1CCN(c2nc(-c3ccc(F)cc3)cs2)CC1)NCc1ccc2c(c1)OCO2`, the outcome was inactive. For the molecule `CCCCOc1ccc(-c2nnn(C(C)C(=O)OCC)n2)cc1` (configuration not stated), the call was inactive. The entry for `Cc1cccc(N2CCN(CC(=O)Nc3nccs3)CC2)c1C` is “inactive”. Take `CC1CCc2c(C(=O)Nc3nccs3)csc2C1` (configuration not stated): the outcome was inactive. The entry for `Nc1ccc2cc(Br)ccc2c1` is “inactive”. Turning to `COC(=O)c1ccc(N/N=C/c2cc([N+](=O)[O-])cc(OC)c2O)cc1`, the outcome was inactive. For `COC(=O)Cc1ccc(NC(=O)c2ccc(Br)o2)cc1`, the outcome was inactive. On to `CC1CCN(C(=O)c2ccc(-c3ccccc3Cl)o2)CC1`, for which the result was inactive. With `CCOC(=O)CSCC(=O)N1CCC(Cc2ccccc2)CC1`, the molecule was called inactive. For the molecule `COc1ccc(OC(=O)c2cc3cc(Cl)ccc3oc2=O)cc1`, the molecule was called inactive. As for `Cc1cccc(OCC(=O)NNC(=O)c2cc3ccccc3oc2=O)c1`, the molecule was classed as inactive.
